Results on ten compounds are retold here after PubChem BioAssay (NCI).

A short description of experiment [1]: NCI Yeast Anticancer Drug Screen. Data for the rad50 strain (AID 155).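 Also: 0% = growth of vehicle-only cultures of the same strain.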 Particulars: S. cerevisiae rad50 strain growth inhibition, active compounds read high. Summed up: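 Inhibition values express reduced yeast growth in compound-treated cultures relative to vehicle-treated controls.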
Experiment [2] in a line: NCI Yeast Anticancer Drug Screen. Data for the mec2-1 strain (AID 157). Particulars: S. cerevisiae mec2-1 strain, active compounds read high. Summed up:
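Compounds were applied to mec2-1 yeast cells. Their growth was then compared with that of vehicle-treated cultures to give growth inhibition.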

Experiment [3] in a line: NCI Yeast Anticancer Drug Screen. Data for the sgs1 mgt1 strain (AID 161).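 Also: 0% = growth of cultures given vehicle only.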 Particulars: S. cerevisiae sgs1 mgt1 strain, active compounds read high. Summed up: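 Yeast cells carrying a defined DNA-repair defect were exposed to test compounds. Growth inhibition was measured relative to vehicle-treated controls.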
A short description of experiment [4]: NCI Yeast Anticancer Drug Screen. Data for the cln2 rad14 strain (AID 165).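 Also: 0% = growth equal to vehicle treated cultures.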 The settings on record: S. cerevisiae cln2 rad14 strain, active compounds read high. Summed up:
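Strain: cln2 rad14 yeast, altered in cell cycle control and DNA damage repair. Read-out: growth inhibition vs vehicle.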

Experiment [5] is described as follows: NCI Yeast Anticancer Drug Screen. Data for the bub3 strain (AID 167). The settings on record: S. cerevisiae bub3 mutant strain, active compounds read high. Summed up:
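Steps: expose the mutant yeast strain to compound; grow alongside vehicle-treated cultures; measure growth; express inhibition against the vehicle cultures.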

Experiment [6] in a line: NCI Yeast Anticancer Drug Screen. Data for the mlh1 rad18 strain (AID 175). Particulars: S. cerevisiae mlh1 rad18 strain growth inhibition, active compounds read high. In a few lines: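 A repair-deficient yeast strain is exposed to test compound, and growth is scored relative to vehicle-treated controls.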
Setting [7] is: at 5.0 µM (retest, dose inferred, filed as 0.5).
Where [8] appears, read: at 50.0 µM (retest, dose inferred, filed as 5.0).

The structures appear in SMILES notation. The panel holds about 79,000 compounds, 15% with a hit somewhere; the sample as a whole holds those more often. A number with no mark means an inactive call. Calls of active or inactive are those of the source. Rule as the data show it: active = growth inhibition above about 70%; inactive = the rest.

Consider `CCOCCOc1ccc(OCCOCC)cc1`, for which the growth inhibition in experiment [1] (setting [7]) is -8%; in experiment [1] (setting [8]) it was -13%; in experiment [1] (at 50.0 µM), -1.9%; in experiment [2] (setting [7]) it was -8%; in experiment [2] (setting [8]), -13%; in experiment [2] (at 50.0 µM), -1.7%. The growth inhibition in experiment [3] (setting [7]) was -66%; in experiment [3] (setting [8]), -9%; in experiment [3] (at 50.0 µM), -7%; in experiment [4] (setting [7]), -4%; in experiment [4] (setting [8]) it was -10%; in experiment [4] (at 50.0 µM), 37.3%. In addition, the growth inhibition in experiment [5] (setting [7]) is -8%; in experiment [5] (setting [8]), -4%; in experiment [5] (at 50.0 µM) it was -2.95%; in experiment [6] (setting [7]), 13%; in experiment [6] (setting [8]) it was -15%; in experiment [6] (at 50.0 µM), 0.4%.
On to `O=C(CCl)Nc1cc(Cl)ccc1Cl`, for which the growth inhibition was 2% in experiment [1] (setting [7]); 23% in experiment [1] (setting [8]); 37.5% in experiment [1] (at 50.0 µM); -20% in experiment [2] (setting [7]); 26% in experiment [2] (setting [8]); 30.8% in experiment [2] (at 50.0 µM). Moreover, the growth inhibition is 6% in experiment [3] (setting [7]); 30% in experiment [3] (setting [8]); 43.4% in experiment [3] (at 50.0 µM); 5% in experiment [4] (setting [7]); 20% in experiment [4] (setting [8]); 18.1% in experiment [4] (at 50.0 µM). The growth inhibition was 10% in experiment [5] (setting [7]); 83% (active) in experiment [5] (setting [8]); 84.6% (active) in experiment [5] (at 50.0 µM); 2% in experiment [6] (setting [7]); 18% in experiment [6] (setting [8]); 4.8% in experiment [6] (at 50.0 µM).
For `CC(C)(c1cc(Br)c(O)c(Br)c1)c1cc(Br)c(O)c(Br)c1`, the growth inhibition was 76% (active) in experiment [1] (setting [7]); 97% (active) in experiment [1] (setting [8]); 87.2% (active) in experiment [1] (at 50.0 µM); 82% (active) in experiment [2] (setting [7]); 99% (active) in experiment [2] (setting [8]); 90.7% (active) in experiment [2] (at 50.0 µM). Further, the growth inhibition is 85% (active) in experiment [3] (setting [7]); 98% (active) in experiment [3] (setting [8]); 87.9% (active) in experiment [3] (at 50.0 µM); 81% (active) in experiment [4] (setting [7]); 99% (active) in experiment [4] (setting [8]); 89.5% (active) in experiment [4] (at 50.0 µM). In addition, the growth inhibition in experiment [5] (setting [7]) is 88% (active); in experiment [5] (setting [8]), 98% (active); in experiment [5] (at 50.0 µM), 87.5% (active); in experiment [6] (setting [7]) it was 93% (active); in experiment [6] (setting [8]) it was 97% (active); in experiment [6] (at 50.0 µM) it was 87.5% (active).
Regarding `COC(=O)/C=C1/OC(c2ccccc2)=CC1=O`, the growth inhibition is 31% in experiment [1] (setting [7]); 31% in experiment [1] (setting [8]); 87.5% (active) in experiment [1] (at 50.0 µM); 8% in experiment [2] (setting [7]); 8% in experiment [2] (setting [8]); 91.7% (active) in experiment [2] (at 50.0 µM). In addition, the growth inhibition was 22% in experiment [3] (setting [7]); 22% in experiment [3] (setting [8]); 57% in experiment [3] (at 50.0 µM); -2% in experiment [4] (setting [7]); -2% in experiment [4] (setting [8]); 70.3% (active) in experiment [4] (at 50.0 µM). Further, the growth inhibition was 0% in experiment [5] (setting [7]); 0% in experiment [5] (setting [8]); 85.8% (active) in experiment [5] (at 50.0 µM); 9% in experiment [6] (setting [7]); 9% in experiment [6] (setting [8]); 86.2% (active) in experiment [6] (at 50.0 µM).
Consider `COc1ccc2nc3cc(Cl)ccc3c(NCCCCCCNc3c4ccc(Cl)cc4nc4ccc(OC)nc34)c2n1`, for which the growth inhibition in experiment [1] (setting [7]) is 5%; in experiment [1] (setting [8]) it was 87% (active); in experiment [1] (at 50.0 µM) it was 96.9% (active); in experiment [2] (setting [7]), 6%; in experiment [2] (setting [8]) it was 74% (active); in experiment [2] (at 50.0 µM) it was 98.2% (active). The growth inhibition in experiment [3] (setting [7]) is 5%; in experiment [3] (setting [8]), 82% (active); in experiment [3] (at 50.0 µM), 98.2% (active); in experiment [4] (setting [7]), 4%; in experiment [4] (setting [8]), 80% (active); in experiment [4] (at 50.0 µM), 91.5% (active). Also, the growth inhibition in experiment [5] (setting [7]) is 3%; in experiment [5] (setting [8]) it was 92% (active); in experiment [5] (at 50.0 µM), 96.8% (active); in experiment [6] (setting [7]), 2%; in experiment [6] (setting [8]), 82% (active); in experiment [6] (at 50.0 µM), 96.5% (active).
`O=C(O)C1C(c2ccccc2)=C1c1ccccc1`: the growth inhibition was -7% in experiment [1] (setting [7]); 22% in experiment [1] (setting [8]); 73.8% (active) in experiment [1] (at 50.0 µM); 0% in experiment [2] (setting [7]); 7% in experiment [2] (setting [8]); 56.4% in experiment [2] (at 50.0 µM). For the same compound, the growth inhibition in experiment [3] (setting [7]) was 10%; in experiment [3] (setting [8]), 41%; in experiment [3] (at 50.0 µM), 59.6%; in experiment [4] (setting [7]), -44%; in experiment [4] (setting [8]), -3%; in experiment [4] (at 50.0 µM), 57.8%. The growth inhibition in experiment [5] (setting [7]) was -22%; in experiment [5] (setting [8]) it was 7%; in experiment [5] (at 50.0 µM) it was 39.2%; in experiment [6] (setting [7]) it was -12%; in experiment [6] (setting [8]), 12%; in experiment [6] (at 50.0 µM), 46.5%.
As for `N=C1C=CC(=C(c2ccc(N)cc2)c2ccc(N)cc2)C=C1`, the growth inhibition is -2% in experiment [1] (setting [7]); 99% (active) in experiment [1] (setting [8]); 98.8% (active) in experiment [1] (at 50.0 µM); 24% in experiment [2] (setting [7]); 98% (active) in experiment [2] (setting [8]); 98.5% (active) in experiment [2] (at 50.0 µM). In addition, the growth inhibition in experiment [3] (setting [7]) was 8%; in experiment [3] (setting [8]), 97% (active); in experiment [3] (at 50.0 µM) it was 97.8% (active); in experiment [4] (setting [7]) it was -15%; in experiment [4] (setting [8]), 93% (active); in experiment [4] (at 50.0 µM), 96.8% (active). The growth inhibition in experiment [5] (setting [7]) is 12%; in experiment [5] (setting [8]) it was 98% (active); in experiment [5] (at 50.0 µM), 98.3% (active); in experiment [6] (setting [7]) it was -4%; in experiment [6] (setting [8]) it was 97% (active); in experiment [6] (at 50.0 µM), 97.4% (active).
`O=C(O)c1nc2cc(C(F)(F)F)ccc2nc1Nc1ccc(F)cc1`: the growth inhibition in experiment [1] (setting [7]) was 32%; in experiment [1] (setting [8]), 64%; in experiment [1] (at 50.0 µM) it was 64%; in experiment [2] (setting [7]) it was 23%; in experiment [2] (setting [8]), 66%; in experiment [2] (at 50.0 µM), 68.2%. Also, the growth inhibition is 23% in experiment [3] (setting [7]); 60% in experiment [3] (setting [8]); 74.7% (active) in experiment [3] (at 50.0 µM); 20% in experiment [4] (setting [7]); 57% in experiment [4] (setting [8]); 79.7% (active) in experiment [4] (at 50.0 µM). Also, the growth inhibition was 31% in experiment [5] (setting [7]); 60% in experiment [5] (setting [8]); 74.7% (active) in experiment [5] (at 50.0 µM); 30% in experiment [6] (setting [7]); 75% (active) in experiment [6] (setting [8]); 42.9% in experiment [6] (at 50.0 µM).
Take `CCOc1ccccc1/C=C1\NC(=O)N(/C=C2\C(=O)Oc3ccccc3C2=O)C1=O`: the growth inhibition in experiment [1] (setting [7]) is 6%; in experiment [1] (setting [8]), 96% (active); in experiment [1] (at 50.0 µM) it was 93.7% (active); in experiment [2] (setting [7]), -13%; in experiment [2] (setting [8]) it was 96% (active); in experiment [2] (at 50.0 µM), 94.2% (active). In addition, the growth inhibition in experiment [3] (setting [7]) is 0%; in experiment [3] (setting [8]), 85% (active); in experiment [3] (at 50.0 µM), 97.2% (active); in experiment [4] (setting [7]), 6%; in experiment [4] (setting [8]) it was 95% (active); in experiment [4] (at 50.0 µM) it was 88.5% (active). In addition, the growth inhibition in experiment [5] (setting [7]) was -4%; in experiment [5] (setting [8]), 96% (active); in experiment [5] (at 50.0 µM), 94.7% (active); in experiment [6] (setting [7]) it was 1%; in experiment [6] (setting [8]) it was 89% (active); in experiment [6] (at 50.0 µM), 95.5% (active).
`Cc1ccc(S(=O)(=O)Oc2ccc(C(C)(C)C)cc2Cl)cc1`: the growth inhibition in experiment [1] (setting [7]) is -8%; in experiment [1] (setting [8]) it was -11%; in experiment [1] (at 50.0 µM), -5.5%; in experiment [2] (setting [7]) it was -22%; in experiment [2] (setting [8]), -25%; in experiment [2] (at 50.0 µM) it was 2%. For the same compound, the growth inhibition in experiment [3] (setting [7]) was 11%; in experiment [3] (setting [8]), 3%; in experiment [3] (at 50.0 µM), 9.35%; in experiment [4] (setting [7]), -3%; in experiment [4] (setting [8]), -3%; in experiment [4] (at 50.0 µM), -7.7%. In addition, the growth inhibition is 1% in experiment [5] (setting [7]); -1% in experiment [5] (setting [8]); 11.4% in experiment [5] (at 50.0 µM); 20% in experiment [6] (setting [7]); 0% in experiment [6] (setting [8]); 14.4% in experiment [6] (at 50.0 µM).
